# Screening results: PubChem, National Center for Advancing Translational Sciences (NCATS)
# An excerpt weighted towards active compounds, which were near 12% of everything screened.
# G9a block – blocks human histone lysine methyltransferase G9a; AID 504332; Q96KQ7; Potency, µM (doses to about 102 µM), without a hit: at the highest dose activity, negative = inhibition, hits mostly inhibitors; G9a H3K9 monomethylation, AlphaScreen, 2 h; 8.8% of 350,000 active; also: % is scaled to controls: 0 for no effect and ±100 for the full control effect; nearly all actives have a fitted effect of over 75% in size
# Target sequence (Q96KQ7 913-1193 limits assumed): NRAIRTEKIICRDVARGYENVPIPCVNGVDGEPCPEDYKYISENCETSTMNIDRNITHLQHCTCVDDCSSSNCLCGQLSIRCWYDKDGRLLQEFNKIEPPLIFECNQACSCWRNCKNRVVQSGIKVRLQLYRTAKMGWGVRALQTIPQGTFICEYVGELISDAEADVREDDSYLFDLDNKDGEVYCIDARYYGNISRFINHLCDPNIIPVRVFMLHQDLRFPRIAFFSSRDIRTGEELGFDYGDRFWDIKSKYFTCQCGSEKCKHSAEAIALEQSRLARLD
#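 Step 1: enzyme (final 20 nM) with compound, 15 min RT. Step 2: substrate peptide 500 nM and SAM 20 uM, 2 h RT. Step 3: anti-H3K9me1 antibody and AlphaScreen beads, 10 min, then plate read.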
# HP1b chromo inh – inhibitors of HP1-beta chromodomain binding to methylated histone tails | P83916 | Potency, µM (doses to about 114 µM), for the others: at the highest dose activity change, negative = inhibition, usual class: inhibitors | 0.56% of 390,000 active | AlphaScreen HP1-beta / biotin-H3K9me3 peptide binding; also: nearly all actives have a fitted effect of over 70% in size
# Target sequence (P83916 whole entry, looked up): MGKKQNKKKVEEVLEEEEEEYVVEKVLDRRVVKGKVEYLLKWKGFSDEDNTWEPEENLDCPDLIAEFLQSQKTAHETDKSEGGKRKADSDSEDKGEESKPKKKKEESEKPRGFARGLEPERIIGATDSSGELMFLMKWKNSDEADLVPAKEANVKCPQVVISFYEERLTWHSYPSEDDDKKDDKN
#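 HP1-beta protein (50 nM final) preincubated 30 min at room temperature with biotinylated H3(1-18)K9me3 peptide (50 nM) in PBS pH 7.4, 0.01% Tween-20, then compound added for 30 min. AlphaScreen streptavidin donor/nickel chelate acceptor beads (10 ug/mL final), 30 min dark, luminescence read.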
# L3MBTL1 block – inhibitors of human L3MBTL1; 0.66% of 230,000 active; Potency, µM (titrated, usually from 57.1 µM), inactives show top-dose activity, negative = inhibition, most hits filed as inhibitors; AlphaScreen L3MBTL1–H3K9me1 peptide binding; AID 485360; also: % is scaled to controls: 0 for no effect and ±100 for the full control effect; nearly all actives have a fitted effect of over 60% in size
#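 Read-out is AlphaScreen signal from streptavidin donor and nickel chelate acceptor beads (10 ug/mL final each) bridging L3MBTL1 (50 nM) and biotinylated K9-monomethylated H3(1-15) peptide (75 nM), after 30 min compound exposure at room temperature.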
# JMJD2A Tudor inh – blocks the human JMJD2A Tudor domain; Potency, µM (highest dose often 114 µM), for inactives: at the top dose activity change, negative = inhibition, usual class: inhibitors; AID 504339; 4.4% of 390,000 active; AlphaScreen JMJD2A-Tudor / H3K4me3 peptide binding; O75164; also: % is scaled to controls: 0 for no effect and ±100 for the full control effect; nearly all actives have a fitted effect of over 50% in size
# Sfp PPTase inh – inhibitors of Bacillus subtilis Sfp phosphopantetheinyl transferase | Q9F4F7 | Biochemical Sfp PPTase activity, qHTS | Potency, µM, without a hit: largest response in the series, negative = inhibition, usual class: inhibitors | 3.5% of 310,000 active;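 also: the enzyme is Sfp with the accession as filed and its product quenches rhodamine fluorescence; 0% = enzyme reaction without inhibitor and -100% = no enzyme wells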
#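 Fluorescence-quenching assay: 15 nM Sfp-PPTase preincubated 15 min at room temperature with compound, then 5 uM rhodamine-CoA and 12.5 uM BHQ-2-labelled YbbR peptide added. Fluorescence (ex 525/em 598 nm) read at start and after 30 min; difference gives rate.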
# BAZ2B inh – inhibitors of human BAZ2B bromodomain. Q9UIF8. AlphaScreen BAZ2B-H3K14Ac peptide displacement. Potency, µM (highest dose often 114 µM), inactives show at the highest dose activity change, negative = inhibition, hits mostly inhibitors. 4.4% of 360,000 active. AID 504333; also: % is scaled to controls: 0 for no effect and ±100 for the full control effect; nearly all actives have a fitted effect of over 60% in size
#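 BAZ2B 50 nM plus b-H3(5-23)K14Ac 50 nM, PBS pH 7.4/0.01% Tween-20, 30 min RT; compound added (max 110 uM), 30 min RT; streptavidin donor/Ni-chelate acceptor beads 10 ug/mL final, 20 min dark; AlphaScreen read.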
# Starred values were filed as active, the others as inactive; ? = inconclusive; · = no result given; ! = not active in a repeat; [ ] = dose if it differs, or a comment. Calls follow the shape of the dose curve; as a rule, active = well fitted curve in the direction sought with a large enough effect; inconclusive = small, poorly fitted or top-dose-only effect, or another doubt; inactive = no such curve, though single readings can be large; an effect the other way counts as inactive or inconclusive. Potency is read from the fitted curve at half-maximal effect.
SMILES,G9a block,HP1b chromo inh,L3MBTL1 block,JMJD2A Tudor inh,Sfp PPTase inh,BAZ2B inh
CC(OC(=O)c1cccs1)C(=O)Nc1nc(-c2ccccc2)cs1 (stereo unspecified),79µM*,25%,4%,5%,10%,3%
COc1ccccc1Nc1nc(-c2cccc([N+](=O)[O-])c2)cs1,?,-14%,-21%,?,11µM*,?
CC1CC(C)CN(S(=O)(=O)c2cc3c(cc2Cl)NC(=O)CO3)C1 (stereo unspecified),·,39%,7%,-12%,6%,8%
Cc1nn(C)cc1/C=N\NC(=O)c1ccc2c(c1)c(C)c(C)n2Cc1ccccc1,20%[12.7 µM],-28%,·,56µM*,-20%,45µM*
Cc1nnc2sc(SCC(=O)Nc3ccc(Cl)cc3)nn2c1=O,5%,61%,·,?,19%,40µM*
Cc1ccccc1NC(=O)c1sc2nc3c(c(-c4ccco4)c2c1N)CCC3,40µM*,82%,-7%,15%[11.4 µM],?,-6%
COc1cccc(-c2ccc3c(N)c(C(=O)Nc4ccccc4C)sc3n2)c1,-25%[59 µM],114%,·,43%,·,55%
COc1ccc(-c2c3c(=O)n(C)c(=O)n(C)c3cn2-c2cc(OC)ccc2OC)cc1,45µM*,-24%,-13%,?,-11%,?
Cc1cccc(NC(=O)CSc2nnc(C)c(=O)n2N)c1,17%,21%,·,-4%,-5%,·
O=C(OCC(=O)N1N=C(c2ccc(Cl)cc2)CC1c1ccco1)c1cccnc1 (stereo unspecified),·,?,-91%,35µM*,·,·
Cc1ccc(C)c(COC(=O)CCN=C2NS(=O)(=O)c3ccccc32)c1,?,45%,5%,-7%,·,8%
N#Cc1cccc(NC(=O)N2CCCC3(CCN(C(=O)c4cnccn4)CC3)C2)c1,-3%[12.7 µM],·,·,·,8%,·
C=Cc1ccc(S(=O)(=O)O)cc1,6%[12.7 µM],·,·,·,12%,·
Nc1scc2c(C(=O)N/N=C/c3ccc(Cl)cc3)nn(-c3ccccc3)c(=O)c12,?,-24%,-15%,45µM*,14µM*,?
COc1ccc(CNC(=O)Cc2csc3nc(-c4ccc(F)cc4)cn23)cc1,6%[59 µM],27%[57 µM],·,-6%,·,4%
CCN1CCCC1CNC(=O)c1ccc2c(c1)NC(=O)/C(=C\c1ccc(OC)c(OC)c1)S2 (stereo unspecified),-9%[0.0925 µM],-17%[57 µM],·,28µM*,-12%,25µM*
C/C(=N\NC(=O)c1nnn(-c2nonc2N)c1C(C)C)c1cc(C)sc1C,26%,13%[57 µM],·,-13%,2%,-20%[57.1 µM]
Cc1c(Cl)cccc1NC(=O)Nc1nnc(N(C)C2CCCCC2)s1,-32%[59 µM],23%,·,-22%,·,?
N#CCc1c(C#N)c(N)nc(N2CCN(c3ccc(F)cc3)CC2)c1C#N,50µM*,13%,·,?,-11%,13%
C=CCn1c(-c2cccnc2)n[nH]c1=S,45µM*,44%,19%,20µM*,12%,-28%
COc1ccc(NC(=O)C(OC)c2ccccc2)cc1Cl (stereo unspecified),-11%[59 µM],35%,-1%,7%,-8%,12%
COc1ccc(Nc2nc(N)c(C(=O)c3ccc(F)cc3)s2)cc1,?,-4%,·,?,?,21%
CCCNC(=O)c1nc(C)n(-c2cc(Cl)ccc2Cl)n1,14%,-14%,-19%,-12%,-1%,-2%
COc1ccc(C(=O)CSc2nnc(-c3cccnc3)n2Cc2ccco2)cc1,50µM*,48%,-4%,-7%,0%,-5%
CN(C)CCOC(C)(c1ccccc1)c1ccccn1 (stereo unspecified),10µM*!,8%,-4%,-7%,7%,0%
SMILES,G9a block,HP1b chromo inh,L3MBTL1 block,JMJD2A Tudor inh,Sfp PPTase inh,BAZ2B inh
Cc1ccc(C(=O)N/N=C/c2cccc(OC(=O)/C=C/c3ccco3)c2)cn1,45µM*,?,32µM*,-4%[11.4 µM],32µM*,50µM*
CNC(=O)OCc1cccc(COC(=O)NC)n1,45µM*!,32%,5%,-5%,14%,?
C=CCn1c(C(CC(C)C)CC(C)O)n[nH]c1=S (stereo unspecified),28µM*,-23%,-1%,8.9µM*,-13%,-1%
CC(=O)Oc1ccc(OC(C)=O)c2c1CC(C)=C(C)C2,24%[12.7 µM],12%,·,5%,?,-4%
C/C=C\C1=C(CO)C(=O)[C@@H]2OC2C1=O (stereo partly specified),·,·,·,·,3.2µM*,·
O=c1/c(=C\c2cccc(O)c2)sc2nc(-c3ccccc3)c(-c3ccccc3)n12,?,2%,·,-27%,-20%,5.6µM*
COc1cc(OC)c(CN2CCC(Cc3ccccc3)CC2)cc1Br,·,0%,-5%,25µM*,-19%,56µM*
CCOc1ccccc1CNC(=O)CCCc1cn(C)c2ccccc12,50µM*,-6%,-8%,?,8%,?
Cc1ccc(CN2CCNC(=O)C2CC(=O)NCc2cc(C)n(C)n2)cc1 (stereo unspecified),79µM*,43%,·,-10%,-7%,-20%
CC(=O)/C(N=Nc1ccc(C(=O)O)cc1)=C(\C)O,-21%,46%,-4%,1%,17%,-11%
Clc1ccc(OCCOCCN2CCc3ccccc3C2)c(Cl)c1,-4%[59 µM],71%,6%,12%,4%,9%
CC(=O)c1ccc(S(=O)(=O)NC2CC(=O)N(c3ccc(Cl)cc3)C2)cc1 (stereo unspecified),?,21%,-7%,-9%,·,-13%
O=C1CN(C(=S)Nc2ccccc2Cl)CCN1,45µM*,39%,7%,-8%,45µM*,-28%
CCOC(=O)N1CCN(C(=O)CCCn2c(=S)[nH]c3ccccc3c2=O)CC1,?,39%,·,?,?,?
CCOC(=O)N1CCN(CC(O)COc2ccccc2C(C)C)CC1 (stereo unspecified),11%[0.501 µM],18%,0%,-8%,-10%,-12%
Cc1ccc(NC(=O)/C=C\C(=O)O)c([N+](=O)[O-])c1,40µM*,38%,18%,-2%,-7%,10%
